Reference: PubChem BioAssay (NCATS)
Results filed as inconclusive are left out. Active and inactive are the calls of the source. The call rests on the fitted dose curve; in most records, active means well fitted curve in the direction sought with a large enough effect; inconclusive means small, poorly fitted or top-dose-only effect, or another doubt; inactive means no such curve, though single readings can be large; an effect the other way counts as inactive or inconclusive.

Target: Aldehyde dehydrogenase, mitochondrial (Homo sapiens) (UniProt P05091)
Test: qHTS for Inhibitors of the Aldehyde Dehydrogenase Family (ALDH2) Primary screen (AID 2061308);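 further: plate controls were vehicle for no effect and reference inhibitor for full effect; nearly all actives have a fitted effect of over 55% in size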
Conditions: ALDH2 enzyme inhibition qHTS, 1536-well; series mostly up to 56 µM; activity change, negative = inhibition: at the top concentration

| Compound | activity change, negative = inhibition |
| --- | --- |
| CC1CCC23COC(=O)C2=CC(O)CC3C1(C)CCC1=CC(=O)OC1O (stereo unspecified) | -3.92% (inactive) |
| CC1C(O)C(O)C2C(C(=O)OCCc3ccc(O)cc3)=COC(O[C@@H]3O[C@H](CO)[C@@H](O)[C@H](O)[C@H]3O)C12 (stereo partly specified) | -8.36% [at 28 µM] (inactive) |
| C=CC(C)(O)CCC1C(C)(O)CCC2C(C)(C)CCCC21C (stereo unspecified) | 15.2% (inactive) |
| CC1=C[C@H](O)[C@H]2C(C)(C)CCC[C@]2(C)[C@@]1(O)CO | 15.8% (inactive) |
| CC(C)CNCc1ccc(-c2ccccc2S(=O)(=O)N2CCCC2)cc1 | 2.84% (inactive) |
| C=CC1(C)CC(OC(=O)/C(C)=C\COC(C)=O)C(C(=C)C(=O)O)C(O)C1C(=C)CO (stereo unspecified) | -11.3% [at 28 µM] (inactive) |
| C=C1CC[C@@H]2[C@@](C)(CO[C@@H]3O[C@H](CO)[C@@H](O)[C@H](O)[C@H]3O)[C@H](O)CC[C@@]2(C)[C@@H]1CC/C(C)=C/CO[C@@H]1O[C@H](CO)[C@@H](O)[C@H](O)[C@H]1O | 6.76% [at 16.9 µM] (inactive) |
| C=C1C2(C)CC3C4(C)C=CC(=O)OC(C)(C)C4CCC3(C)C1(C(=O)OC)C(=O)C(C)(O)C2=O (stereo unspecified) | -2.59% [at 28 µM] (inactive) |
| C=CC1(C)CC=C2C(CCC3C(C)(C(=O)O)CCCC23C)C1 (stereo unspecified) | 1.89% (inactive) |
| COc1cc(COC2OC(CO)C(O)C(O)C2O)cc(OC)c1O (stereo unspecified) | 10.3% (inactive) |
| CC12CCC(C(OC3OC(COC4OCC(O)(CO)C4O)C(O)C(O)C3O)C1)C(C)(C)O2 (stereo unspecified) | 8.15% [at 28 µM] (inactive) |

Target: Retinaldehyde dehydrogenase 3 (Homo sapiens) (UniProt P47895)
Test: qHTS for Inhibitors of the Aldehyde Dehydrogenase Family (ALDH1A3) Primary screen (AID 2061315);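 further: plate controls were DMSO vehicle for no effect and reference inhibitor for full effect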
Conditions: ALDH inhibition qHTS; series mostly up to 56 µM; activity change, negative = inhibition: at the top concentration

| Compound | activity change, negative = inhibition |
| --- | --- |
| CC1(C)CCCC2(C)C1C(O)C=C(CO)C2(O)C(=O)O (stereo unspecified) | 0.198% (inactive) |
| Cc1cccc(N(C)C(=S)Oc2ccc3c(c2)CCC3)c1 | 0.615% (inactive) |
| CC(=O)OC/C(=C/C(=O)O)CC[C@@H]1C(C=O)=CC[C@@H]2C(C)(C)CCC[C@@]12C | -0.992% (inactive) |
| C=C1C(=O)O[C@@H]2[C@H]1CCC(C)=C1CCC(=O)O[C@]12C | -14.5% (inactive) |
| COC1CCCC/C(C)=C/C2C=C(C)C(C)C3C(CC(C)C)NC(=O)C23C(=O)C1 (stereo unspecified) | 6.1% [at 28 µM] (inactive) |
| C=C(C)C(=O)O[C@H]1[C@H]2C(=C)C(=O)O[C@@H]2C[C@@H](C)/C=C\C(=O)[C@](C)(O)[C@@H]1OC(C)=O | -12.3% [at 28 µM] (inactive) |
| COC(=O)C1(C)CCC2(C(=O)O)CCC3(C)C(=CCC4C5(C)CC(O)C(OC6OCC(O)C(O)C6O)C(C)(CO)C5CCC43C)C2C1 (stereo unspecified) | -3.74% [at 16.9 µM] (inactive) |
| COc1ccc(C(=O)O[C@H]2CC(C)=CC[C@@]3(C)[C@@H](OC(C)=O)C[C@@](O)(C(C)C)[C@H]23)cc1 | -9.21% [at 28 µM] (inactive) |
| C/C(=C\CCC(C)CCO)C(=O)OC[C@H]1O[C@@H](O[C@@H]2OC=C(C(=O)O)[C@H]3CC[C@](C)(O)[C@@H]23)C(O)[C@@H](O)C1O (stereo partly specified) | 3.17% [at 28 µM] (inactive) |
| CC(O)(C(=O)O)C1CCC2(C)C1CCC1(C)C2CCC2C3(C)CCC(O)C(C)(COC4OC(CO)C(O)C(O)C4O)C3CCC21C (stereo unspecified) | 20% [at 16.9 µM] (inactive) |
| CS(=O)(=O)N(CC(=O)NCC1CC1)c1cc(C(F)(F)F)ccc1Cl | 3.53% (inactive) |
| CC(=O)OC(C)(C)/C=C/C(=O)[C@](C)(O)C1[C@H](O)C[C@@]2(C)[C@@H]3CC=C4[C@@H](C[C@H](O[C@@H]5O[C@H](CO)[C@@H](O)[C@H](O)[C@H]5O)C(=O)C4(C)C)[C@]3(C)C(=O)C[C@]12C (stereo partly specified) | -11.9% [at 16.9 µM] (inactive) |
| CN(C)CC1CCOC1(c1ccccc1)c1ccccc1 (stereo unspecified) | -10.1% [at 16.9 µM] (inactive) |
| C=CC(C)(O)CO[C@@H]1O[C@H](CO)[C@@H](O)[C@H](O)[C@H]1O (stereo partly specified) | -3.56% (inactive) |
| CC1CC[C@]2(C(=O)O)CC[C@]3(C(=O)O)C(=CCC4[C@@]5(C)CC[C@H](O[C@@H]6O[C@H](CO)[C@@H](O)[C@H](O)[C@H]6O)C(C)(C)C5CC[C@]43C)C2C1C (stereo partly specified) | 17% [at 16.9 µM] (inactive) |
| C/C1=C\[C@@H](C)C[C@@H](C)[C@@H](Cc2cnco2)OC(=O)/C(C)=C/[C@@H](C)C[C@@H](C)[C@@H](Cc2cnco2)OC1=O | 14.8% [at 28 µM] (inactive) |
| O[C@@](Cc1ncc(CC2(C(F)(F)F)CC2)[nH]1)(c1ccc(-n2cccn2)cc1)C(F)(F)F | 39.9% (inactive) |
| NC(=O)NCCCC(NC(=O)Cc1ccccc1)C(=O)O (stereo unspecified) | -7.19% (inactive) |
| CC1=CC(=O)CC(C)(C)[C@H]1/C=C/C(CO)O[C@@H]1O[C@H](CO)[C@@H](O)[C@H](O)[C@H]1O (stereo partly specified) | 11.1% (inactive) |
| C[C@@H]1O[C@@H](OC[C@H]2O[C@@H](Oc3cc(O)cc4c3C(=O)C(O)(Cc3ccc(O)cc3)O4)[C@H](O)[C@@H](O)[C@@H]2O)[C@H](O)[C@H](O)[C@H]1O (stereo partly specified) | 0.611% [at 16.9 µM] (inactive) |

| Compound | activity change, negative = inhibition |
| --- | --- |
| CC1=C(C(=O)O)/C(=C/CO[C@@H]2O[C@H](COC(=O)/C=C/c3ccc(O)cc3)[C@@H](O)[C@H](O)[C@H]2O)C(O)C1 (stereo partly specified) | -8.06% [at 28 µM] (inactive) |
| COc1c2c(c(CO)c3c1C(=O)OC3)OC1(C)CCC3(O)C(C)(C)OC(=O)CCC3(C)C1C2 (stereo unspecified) | 4.38% [at 28 µM] (inactive) |
| CCCCn1ccc(N2CCC(c3ccccc3)CC2)c(Cl)c1=O | 4.71% (inactive) |
| C/C=C(\C)C(=O)O[C@@H]1CC2[C@@H](CC=C3C[C@@H](O[C@H]4C[C@H](OC)[C@H](O[C@H]5C[C@H](OC)[C@H](O[C@@H]6O[C@H](C)[C@@H](O[C@H]7C[C@H](OC)[C@H](O[C@@H]8O[C@H](CO)[C@@H](O)[C@H](O)[C@H]8O)[C@@H](C)O7)[C@H](OC)[C@H]6O)[C@@H](C)O5)[C@@H](C)O4)CC[C@@]32C)[C@@]2(O)CC[C@H](C(C)=O)[C@@]12C (stereo partly specified) | 11% [at 11.2 µM] (inactive) |
| CC(=O)OCC1=C[C@@H]2OC(=O)C3=CO[C@@H](O[C@@H]4O[C@H](CO)[C@@H](O)[C@H](O)[C@H]4O)[C@H]1[C@@H]32 | 13% [at 28 µM] (inactive) |
| O=C(CCc1ccccc1)c1c(O)c([C@@H]2O[C@H](CO)[C@@H](O)[C@H](O)[C@H]2O)c(O)c([C@@H]2O[C@H](CO)[C@@H](O)[C@H](O)[C@H]2O)c1O | -8.19% [at 16.9 µM] (inactive) |
| COc1c(C)c2c(c(O)c1C/C=C(\C)CC/C=C(\C)CCC(=O)O)C(=O)OC2 | 9.82% (inactive) |
| CC12CC34C=CC(=O)C(C)(CCC(=O)O)C3C(CC1C4)O2 (stereo unspecified) | -3.1% (inactive) |
| CC(C)(O)c1ccc2c(c1)C(O)CC1C(C)(C(=O)O)CCCC21C (stereo unspecified) | -6.61% (inactive) |
| CC1CCC23COC(=O)C2=CC(O)CC3C1(C)CCC1=CC(=O)OC1O (stereo unspecified) | -4.46% (inactive) |
| CC1C(O)C(O)C2C(C(=O)OCCc3ccc(O)cc3)=COC(O[C@@H]3O[C@H](CO)[C@@H](O)[C@H](O)[C@H]3O)C12 (stereo partly specified) | -22.3% [at 28 µM] (inactive) |
| C=CC(C)(O)CCC1C(C)(O)CCC2C(C)(C)CCCC21C (stereo unspecified) | 8.17% (inactive) |
| CC1=C[C@H](O)[C@H]2C(C)(C)CCC[C@]2(C)[C@@]1(O)CO | -0.197% (inactive) |
| CC(C)CNCc1ccc(-c2ccccc2S(=O)(=O)N2CCCC2)cc1 | -19% (inactive) |
| C=CC1(C)CC(OC(=O)/C(C)=C\COC(C)=O)C(C(=C)C(=O)O)C(O)C1C(=C)CO (stereo unspecified) | 1.93% [at 28 µM] (inactive) |
| C=C1CC[C@@H]2[C@@](C)(CO[C@@H]3O[C@H](CO)[C@@H](O)[C@H](O)[C@H]3O)[C@H](O)CC[C@@]2(C)[C@@H]1CC/C(C)=C/CO[C@@H]1O[C@H](CO)[C@@H](O)[C@H](O)[C@H]1O | 12.3% [at 16.9 µM] (inactive) |
| C=C1C2(C)CC3C4(C)C=CC(=O)OC(C)(C)C4CCC3(C)C1(C(=O)OC)C(=O)C(C)(O)C2=O (stereo unspecified) | 1.56% [at 28 µM] (inactive) |
| C=CC1(C)CC=C2C(CCC3C(C)(C(=O)O)CCCC23C)C1 (stereo unspecified) | 9.65% (inactive) |
| COc1cc(COC2OC(CO)C(O)C(O)C2O)cc(OC)c1O (stereo unspecified) | -26.6% (inactive) |
| CC12CCC(C(OC3OC(COC4OCC(O)(CO)C4O)C(O)C(O)C3O)C1)C(C)(C)O2 (stereo unspecified) | -30% [at 28 µM] (inactive) |
